Assay results from PubChem BioAssay (NCI).
Compounds without any hit were thinned out: in the full panel of roughly 83,000, 20% have a hit.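 Growth was measured after 48 h exposure to one concentration of compound in 96-well plates. Values under 10 count as active.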 Values without a mark were called inactive. The source made the active and inactive calls.

Experiments:
Test in all cases: NCI-60 one-dose screen, 48 h (100 = growth as untreated, 0 = no growth, -100 = all killed)
Conditions in all cases: 10 µM unless noted
DU-145 prostate = tested on: DU-145 prostate
MALME-3M melanoma = tested on: MALME-3M melanoma
MDA-MB-231 breast = tested on: MDA-MB-231 breast
RXF 393 renal = tested on: RXF 393 renal
SF-268 CNS = tested on: SF-268 CNS
SF-295 CNS = tested on: SF-295 CNS
SF-539 CNS = tested on: SF-539 CNS
UACC-257 melanoma = tested on: UACC-257 melanoma
M14 melanoma = tested on: M14 melanoma
K-562 leukemia = tested on: K-562 leukemia

| Compound | growth (DU-145 prostate) | growth (MALME-3M melanoma) | growth (MDA-MB-231 breast) | growth (RXF 393 renal) | growth (SF-268 CNS) | growth (SF-295 CNS) | growth (SF-539 CNS) | growth (UACC-257 melanoma) | growth (M14 melanoma) | growth (K-562 leukemia) |
| --- | --- | --- | --- | --- | --- | --- | --- | --- | --- | --- |
| O=[N+]([O-])c1ccc(O)c2ncccc12 | 75.8% | 52.2% | 46% | 92.4% | 50.2% | 24.5% | 42.2% | 73.6% | 47.3% | – |
| FCOC(C(F)(F)F)C(F)(F)F | 113% | 92.2% | 120% | 115% | 115% | 106% | 98.8% | 90.4% | 99.9% | – |
| Cc1cc(O)cc2c1[C@H]1CC[C@]3(C)[C@@H](O)CC[C@H]3[C@@H]1C=C2 | 113% | – | 80.9% | – | 92.2% | – | 98.4% | 85.2% | 77.5% | – |
| COc1ccc(Nc2[nH]n(C3=Nc4ccccc4Sc4ccccc43)c(=O)c2C#N)cc1 | 67% | – | 51.2% | 59.3% | 67.2% | – | 45.6% | 36.3% | 55.9% | 51.9% |
| Clc1ccc2c(N3CCN(c4ccnc(NC5CCCCC5)n4)CC3)ccnc2c1 | 62.4% | – | – | 57.6% | 71.6% | 39.3% | 53.5% | 0.862% (active) | -43.7% (active) | 7.08% (active) |
| Cc1cc(C)c(S(=O)O)c(C)c1 | 120% | 122% | 102% | 101% | 114% | 93.4% | 104% | 121% | 116% | – |
| CC(=O)OCC1O[C@@H]([S-])C(OC(C)=O)[C@H](OC(C)=O)[C@@H]1OC(C)=O.[Au+].c1ccc(CN2[CH-]N(Cc3ccccc3)C(c3ccccc3)=C2c2ccccc2)cc1 | – | – | – | – | – | 31.1% | – | – | – | – |
| Cc1ccc(C(=O)O[C@H](C(=O)O)[C@H](OC(=O)c2ccc(C)cc2)C(=O)O)cc1 | – | – | 113% | – | – | – | – | – | – | – |
| c1ccc2c(c1)oc1cc3c(cc12)nnc1cccn13 | – | 93.8% | 101% | 127% | 105% | 101% | 95.1% | 95.7% | 98.7% | – |
| CC(C)N1CCN(c2ccc(OC[C@H]3CO[C@](Cn4cncn4)(c4ccc(Cl)cc4Cl)O3)cc2)CC1 | 111% | 86.1% | 65.8% | 74.7% | 102% | 89% | 79.4% | -28.4% (active) | 52.8% | – |
| CN1CCn2c(c(Sc3ccc(C(=O)NO)cc3)c3ccccc32)C1=O | 36.3% | 63.6% | -15.2% (active) | -14.4% (active) | -34.9% (active) | -1.68% (active) | -90.8% (active) | -9.93% (active) | -37.7% (active) | – |
| N#C[S-].[Au+].c1ccc(CN2[CH-]N(Cc3ccccc3)C(c3ccccc3)=C2c2ccccc2)cc1 | – | – | – | – | – | -14.8% (active) | – | – | – | – |
| COC(=O)c1ccc(C(=O)Nc2ccccc2N)cc1 | 80.2% | – | 67.3% | 86.8% | 65.4% | – | 64.9% | 75.7% | 83.3% | 73.3% |
| CC1SC(c2ccc(Cl)cc2)N(CCc2cccs2)C1=O (stereo unspecified) | – | -32.8% (active) | -4.43% (active) | -35.7% (active) | 14.3% | -2.2% (active) | -49.7% (active) | -28.7% (active) | -12.8% (active) | 7.81% (active) |
| CON=C1C[C@]2(C[C@@H]3C[C@@H](C/C=C(\C)C[C@@H](C)/C=C/C=C4\CO[C@@H]5[C@H](O)C(C)=C[C@@H](C(=O)O3)[C@]45O)O2)O[C@H](/C(C)=C/C(C)C)[C@H]1C | 39.6% | 65.9% | 54% | 47.2% | 58.3% | 33% | 85.1% | 81.3% | 57.4% | – |
| Brc1ccc(Br)nn1 | -91% (active) | -91% (active) | -65.6% (active) | -89.8% (active) | -74.4% (active) | -10.9% (active) | -53.1% (active) | -68.4% (active) | -76.4% (active) | – |
| N#Cc1c(O)c2c(c(O)c1C#N)C(=O)c1ccccc1C2=O | – | -16.5% (active) | 2.69% (active) | 92.3% | 32.6% | 59.6% | 46.9% | 28.4% | 2.51% (active) | – |
| CCCCC/C=C\C/C=C/CCCCCCCCNC(=O)Nc1ccc([N+](=O)[O-])cc1 | 47.3% | 82.9% | 77.8% | 113% | 42.5% | 56.4% | 107% | 98.9% | 77.9% | – |
| O=C(O)C[C@H](O)C[C@H](O)/C=C/c1c(C2CC2)nc2ccccc2c1-c1ccc(F)cc1 | 113% | 104% | -47.7% (active) | 63.5% | 31.9% | 22.9% | 81.2% | 95.5% | 90.8% | – |

| Compound | growth (DU-145 prostate) | growth (MALME-3M melanoma) | growth (MDA-MB-231 breast) | growth (RXF 393 renal) | growth (SF-268 CNS) | growth (SF-295 CNS) | growth (SF-539 CNS) | growth (UACC-257 melanoma) | growth (M14 melanoma) | growth (K-562 leukemia) |
| --- | --- | --- | --- | --- | --- | --- | --- | --- | --- | --- |
| Cc1cc[n+](CCc2ccccc2)cc1 | – | – | – | 108% | – | – | – | – | – | – |
| Cc1ccc(N(CSc2ccc(Cl)cc2)CSc2ccc(Cl)cc2)cc1 | 44.8% | 69.1% | 18.4% | 91.4% | 25% | 11.3% | 16.1% | 88.9% | 57.8% | – |
| COc1ccc(OC2=C(C#N)C(=N)N3c4ccccc4Sc4ccccc4C3N2)cc1 (stereo unspecified) | 99.7% | – | 60.8% | 78% | 89.2% | – | 91.5% | 115% | 105% | 148% |
| CCOc1ccc(/C=N\N2CCCCCC2)cc1OCC | 108% | – | 77.7% | 103% | 102% | 104% | 97.2% | 96.2% | 105% | – |
| O=C(c1ccccc1)C(Br)C(Br)c1cccc([N+](=O)[O-])c1 (stereo unspecified) | 76% | -43.1% (active) | 59.9% | -78.8% (active) | 72.1% | 88.5% | 38.1% | 19.8% | 34.3% | – |
| Clc1ccc(C2=Nc3cccc4cccc(c34)N2)cc1Cl | 110% | 102% | 97.4% | -5.75% (active) | – | 112% | 108% | 93.6% | 103% | – |
| OC[C@@H](O)[C@@H](O)CO | 111% | 97.3% | 94.7% | 110% | 108% | 94.7% | 102% | 105% | 106% | – |
| CCCCCCCCCCCCCCCC[N+]1(C)CCOCC1 | 28.7% | -2.82% (active) | -7.42% (active) | -79.9% (active) | -34.5% (active) | 19.8% | -1.77% (active) | 49.4% | 1.49% (active) | – |
| O=S(=O)(OCCO)c1ccccc1 | 112% | 105% | 97.2% | 98.1% | 102% | 93.1% | 106% | 103% | 109% | – |
| CSC1=CC(=O)c2ccccc2C1=O | 95.5% | -0.209% (active) | -14.5% (active) | 98.3% | 69% | 93.7% | 97.1% | 42% | 94.7% | – |
| C=CCCCCCCCCC(=O)[O-].C=CCCCCCCCCC(=O)[O-].[Zn+2] | – | – | 106% | – | – | – | – | – | – | – |
| OB(O)c1ccccc1 | 111% | 102% | 114% | 123% | 106% | 97.7% | 106% | 99.4% | 108% | – |
| CC(=O)OCC1OC([S-])C(OC(C)=O)C(OC(C)=O)C1OC(C)=O.[Au+].c1ccc(CN2[CH-]N(Cc3ccccc3)C(c3ccccc3)=C2c2ccccc2)cc1 | – | – | – | – | – | -11.3% [4.75 µM] (active) | – | – | – | – |
| Cn1c2ccc(Cl)cc2c2nn(C(=O)c3ccccc3)c(=O)nc21 | 114% | – | 106% | 98.9% | 104% | – | 99.9% | 128% | 98.9% | 110% |
| O=C1c2cc(S(=O)(=O)O)ccc2C(=O)c2c1cccc2[N+](=O)[O-] | – | 111% | 112% | 128% | 108% | 100% | 104% | 93% | 95.2% | – |
| COc1cc(-c2nc(Nc3nc4ccccc4[nH]3)nc(N)c2C#N)cc(OC)c1OC | 61.8% | 65% | 53% | -1.43% (active) | 71.2% | 18.1% | 58.9% | 69.5% | 53% | – |
| COC(=O)c1cc(-c2ccc(C)cc2)n(C(=O)CSc2nc3sc(C(N)=O)c(C)c3c(=O)n2Cc2ccccc2)n1 | 102% | – | – | 106% | 108% | 109% | 104% | 106% | 102% | 101% |
| CC1=C(C/C=C(\C)CCC[C@H](C)CCC[C@H](C)CCCC(C)C)C(=O)c2ccccc2C1=O | 120% | 102% | 106% | 119% | 108% | 101% | 96.4% | 98.2% | 104% | – |
